Source: PubChem BioAssay (NCATS)
Records with an inconclusive call do not appear. The source made the active and inactive calls. Calls follow the shape of the dose curve; as a rule, active = well fitted curve in the direction sought with a large enough effect; inconclusive = small, poorly fitted or top-dose-only effect, or another doubt; inactive = no such curve, though single readings can be large; an effect the other way counts as inactive or inconclusive.

Assays:
[1] = biological target: Aldehyde dehydrogenase, mitochondrial (Homo sapiens) (UniProt P05091); assay: qHTS for Inhibitors of the Aldehyde Dehydrogenase Family (ALDH2) Primary screen (AID 2061308); also: nearly all actives have a fitted effect of over 55% in size
[2] = biological target: Retinaldehyde dehydrogenase 3 (Homo sapiens) (UniProt P47895); assay: qHTS for Inhibitors of the Aldehyde Dehydrogenase Family (ALDH1A3) Validation screen (AID 2061312); also: nearly all actives have a fitted effect of over 45% in size
[3] = biological target: Retinaldehyde dehydrogenase 3 (Homo sapiens) (UniProt P47895); assay: qHTS for Inhibitors of the Aldehyde Dehydrogenase Family (ALDH1A3) Primary screen (AID 2061315)

Measured: Potency

CCS(=O)c1nc(-c2cccc(OCc3ccccc3)c2)cc(C(F)(F)F)n1 (stereo not given)
inactive: all assays above

CC(=O)Nc1cccc2c1c(Sc1ccc(Cl)cc1)c(C)n2CC(=O)O
inactive: all assays above

Cc1cn(-c2cc(NC(=O)c3ccc(C)c(Nc4nccc(-c5cnccn5)n4)c3)cc(C(F)(F)F)c2)cn1
inactive: all assays above

CC(C)n1cnc2c(Nc3cccc(Cl)c3)nc(NCCO)nc21
inactive: all assays above

CC(=O)N1c2ccc(-c3ccc(C(=O)O)cc3)cc2C(Nc2ccc(Cl)cc2)CC1C (stereo not given)
inactive: all assays above

Cc1ccc(C(=O)N(CCCN)C(c2nc3cc(Cl)ccc3c(=O)n2Cc2ccccc2)C(C)C)cc1 (stereo not given)
inactive: all assays above

CC[C@H](C)[C@H]1O[C@]2(CC[C@@H]1C)C[C@@H]1C[C@@H](C/C=C(\C)[C@@H](O[C@H]3C[C@H](OC)[C@@H](O[C@H]4C[C@H](OC)[C@@H](O)[C@H](C)O4)[C@H](C)O3)[C@@H](C)/C=C/C=C3\CO[C@@H]4[C@H](O)C(C)=C[C@@H](C(=O)O1)[C@]34O)O2
inactive: all assays above

CC(C)[C@@](C)(O)[C@@H]1CN(c2nc(-c3[nH]nc4ncccc34)c(F)cc2Cl)CCN1
inactive: all assays above

C[C@@H](NC(=O)C(=O)c1c[nH]c2ccc([N+](=O)[O-])cc12)c1ccccc1
inactive: all assays above

O=C(NCc1nc2ccccc2c(=O)n1-c1ccc(F)cc1)Nc1ccc(Cl)c(C(F)(F)F)c1
inactive: all assays above
